From PubChem BioAssay AID1476 (National Center for Advancing Translational Sciences (NCATS), 2009) come the findings set out here.

SMILES strings stand for the structures. About 4,500 (2.2%) of roughly 200,000 compounds were called active. Another 12% or so got no clear call; they are omitted. This is one part of a sample in which actives are shown more often than they occur. A number with no mark means an inactive call. Calls follow the shape of the dose curve; as a rule, active = well fitted inhibition curve with a large enough effect; inconclusive = small, poorly fitted or top-dose-only effect, or effect the other way; inactive = flat fitted curve, though single readings scatter.
Potency is read from the fitted curve at half-maximal effect.

Sequence of Cruzipain (Trypanosoma cruzi) (P25779 123-467 limits assumed): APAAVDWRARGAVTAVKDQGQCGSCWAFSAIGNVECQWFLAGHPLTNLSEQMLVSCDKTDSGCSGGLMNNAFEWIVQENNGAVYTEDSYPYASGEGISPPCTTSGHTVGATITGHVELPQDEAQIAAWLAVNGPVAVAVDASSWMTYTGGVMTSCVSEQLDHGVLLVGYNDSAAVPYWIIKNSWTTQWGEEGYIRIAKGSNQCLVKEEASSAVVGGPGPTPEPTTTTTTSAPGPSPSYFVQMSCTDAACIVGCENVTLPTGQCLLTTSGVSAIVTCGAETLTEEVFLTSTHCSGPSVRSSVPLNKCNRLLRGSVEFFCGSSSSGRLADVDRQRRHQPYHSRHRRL

The test has as its target Cruzipain (Trypanosoma cruzi) (UniProt P25779). Kind of test: qHTS Assay for Promiscuous and Specific Inhibitors of Cruzain (without detergent). Also: nearly all actives have a fitted effect of over 40% in size.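 As to max response, negative = inhibition: plate controls were enzyme without inhibitor for no effect and buffer without enzyme for full effect.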 Conditions: purified cruzain, Z-FR-AMC fluorescence, no detergent. Put shortly: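 Detergent-free condition (0.00005% Triton X-100) in acetate buffer pH 5.5 with DTT. 1.5 nM enzyme and compound were pre-mixed 15 min, then 2 uM Z-FR-AMC substrate added; reaction progress from fluorescence change between first and third reads (60 s).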
(In general: Quantitative high-throughput screening tests each substance at several concentrations.)
In the case of `O=C(NC1=NCCS1)[C@H](Cc1ccccc1)N1C(=O)c2ccccc2C1=O`, the max response, negative = inhibition is -18.4%.
Still for that read-out and setting: the same measure for `Cc1cccc(N(C)C(=O)CS(=O)(=O)c2cccc3nsnc23)c1`: -1.79%.
As for `N#Cc1nc(N)nc(N(c2ccccc2)c2ccccc2)n1`, the Potency was 1.58 µM (active).
Regarding `Cc1ccc(Nc2nnc(SCc3ccccc3)s2)cc1`, the max response, negative = inhibition was -12.9%.
For the compound `CCCc1nc(NCc2ccc3c(c2)OCO3)c2nnn(Cc3ccccc3Cl)c2n1`, the Potency was 7.94 µM (active).
Regarding `Cc1ccc(-c2nc3ccccn3c2Nc2c(C)cccc2C)o1`, the max response, negative = inhibition is 0.509%.
On the same count and under the same terms, the figure for `COc1ccccc1CNC(=O)C(Cc1ccccc1)NS(=O)(=O)c1ccc2c(c1)oc(=O)n2C` (configuration not stated) is -15.4%; for `CSCCC(NS(=O)(=O)c1ccc2c(c1)oc(=O)n2C)C(=O)NCc1ccccc1` (configuration not stated) it is -13%; for `COc1ccccc1/C=C/c1nc(C#N)c(NC(C)c2ccccc2)o1` (configuration not stated) it is -27.6%.
On the same count and under the same terms, the same measure for `COc1ccc(-c2nnc(SCc3cccnc3)o2)cc1`: 15.4%; for `Cc1ccc(NC(=O)CSc2nc3c([nH]c4ccccc43)c(=O)n2-c2ccccc2)cc1Cl`: 2.09%.
On the same count and under the same terms, the same measure for `O=C(c1ccco1)n1nc(-c2ccc(Cl)cc2)nc1NCc1ccccc1`: 14.9%.
Regarding `CCOc1ccccc1C1CC(c2cccc(NS(C)(=O)=O)c2)=NN1C(=O)c1ccccc1` (configuration not stated), the max response, negative = inhibition is 4.98%.
The same measure, in the same setting: the same measure for `Cc1ccc(-c2csc(NC(=O)c3cccs3)n2)cc1`: 7.26%.
As for `Cc1ccc(C)c(N2CCN(S(=O)(=O)c3ccc4c(c3)C(C(C)C)C(=O)N4)CC2)c1` (configuration not stated), the max response, negative = inhibition was -9.68%.
The same measure, in the same setting: the same measure for `COCC(C)n1c(SCc2ccc(C(=O)OC)o2)nc2ccccc2c1=O` (configuration not stated): 12.5%.
`Cc1sc(NC(=S)NC(=O)c2cccs2)nc1-c1ccc(CC(C)C)cc1`: the Potency is 10 µM (active).
Consider `COc1ccc(Oc2coc3cc(OC(=O)c4cncc(Br)c4)ccc3c2=O)cc1`, for which the max response, negative = inhibition was -23.9%.
On the same count and under the same terms, the same measure for `COc1ccccc1N1CCN(c2ncnc3onc(-c4cccc(Cl)c4)c23)CC1`: 9.06%; for `CCOC(=O)c1ccc(-c2ccc(/C=C(\C#N)C(=O)Nc3ccc(OCC)cc3)o2)cc1`: -8.32%; for `COc1ccc(Nc2cc(=O)oc3ccccc23)cc1`: -23.8%.
Same read-out and setting: the same measure for `Cc1ccccc1CN1C(=O)c2ccccc2Sc2ccc(C(=O)NCCCN3CCOCC3)cc21`: -3.52%.
Take `O=C(CSCc1cnn(-c2ccccc2)c1-n1cccc1)NCc1ccc(Cl)cc1`: the max response, negative = inhibition was 5.64%.
Still for that read-out and setting: the figure for `CCn1c(C)c(C)c2cc(C(=O)NCCc3cc(OC)ccc3OC)ccc21` is 3.29%.
Consider `COc1ccc(-c2c(C)cc3oc(=O)cc(-c4ccccc4)c3c2C)cc1F`, for which the Potency was 39.8 µM (active).
As to `CCc1ccc(Oc2coc3cc(OC(=O)c4cc5ccccc5oc4=O)ccc3c2=O)cc1`, the Potency was 3.98 µM (active).
`COc1ccc(S(=O)(=O)N2CCCC(C(=O)Nc3ccc(NC(=O)c4ccccn4)cc3)C2)cc1` (configuration not stated): the max response, negative = inhibition was -11.4%.
Same read-out and setting: the figure for `O=c1cc(-c2ccccc2)n2c(SCc3ccccc3)nnc2[nH]1` is -3.24%.
Turning to `COc1ccc(C2Sc3ccccc3NC3=C2C(=O)c2ccccc23)c(OC)c1OC` (configuration not stated), the max response, negative = inhibition was -2.6%.
The same measure, in the same setting: the figure for `CC(=O)c1c(C)[nH]c(C(=O)OCC(=O)Nc2cc(S(=O)(=O)N3CCCCC3)ccc2C)c1C` is 9.33%.
On the same count and under the same terms, the same measure for `N#Cc1nc(/C=C/c2ccc(F)cc2)oc1NC1CCCCC1`: -7.33%.
On to `COc1ccc(CCC(=O)NCCc2csc(-c3ccc(Cl)cc3)n2)cc1`, for which the max response, negative = inhibition was 28.2%.
In the case of `Cc1ccc(-n2c(SCC(=O)Nc3cccc(F)c3)nc3c(oc4ccccc43)c2=O)cc1C`, the Potency is 12.6 µM (active).
On to `Cc1ccc(CCNC(=O)C2CCN(c3nnc(-n4cccc4CNc4ccc(C)cc4)s3)CC2)cc1`, for which the max response, negative = inhibition is -8.42%.
On the same count and under the same terms, the same measure for `COCCNC(=O)c1ccc2c(c1)N=C(C)c1cc(C)ccc1S2`: 12.7%; for `N#Cc1ccccc1Cn1cnc2nc3c(cc2c1=O)CCCC3`: 2.69%.
`CNc1nc(SC)nc(N(C#N)CC(=O)OC)n1`: the Potency was 25.1 µM (active).
On to `O=C(CN1CCN(Cc2ccc(Cl)cc2)C1=O)NCc1ccc(F)cc1`, for which the max response, negative = inhibition was -6.99%.
For the compound `COc1ccc(S(=O)(=O)c2c(Nc3cccc(Cl)c3)sc(C(=O)c3ccccc3)c2N)cc1`, the Potency was 3.98 µM (active).
As to `COc1ccc(CNC(=O)c2ccc3c(c2)nc2n3CCOC2)c(OC)c1`, the max response, negative = inhibition was -7.25%.
The same measure, in the same setting: the same measure for `CN1C(=O)c2ccccc2Sc2ccc(NC(=O)Cc3ccc(Cl)cc3)cc21`: 14.1%.
In the case of `Cc1ccc(Oc2ccc3c(c2)C(=O)N(c2cccc4cccnc24)C3=O)cc1`, the Potency is 25.1 µM (active).
In the case of `COc1ccc(N2CCN(C3=NS(=O)(=O)C(c4cccc(Br)c4)=C3C)CC2)cc1`, the max response, negative = inhibition was -1.42%.
Same read-out and setting: the figure for `Cc1cccc(C)c1NC(=O)CSc1ccc([N+](=O)[O-])cn1` is -1.59%.
Same read-out and setting: the figure for `Cc1cccc(NC(=O)Cn2c(=O)n(CCC(C)C)c(=O)c3cccnc32)c1` is -11.5%.
On the same count and under the same terms, the figure for `Cc1ccc(C(=O)Nc2nc(-c3ccccc3)ns2)cc1` is 5.68%; for `Cc1c(C(=O)N2CCCC2)oc2c1-c1nn(CC(=O)NCc3ccc(OC(C)C)cc3)cc1CC2` it is 21.1%.
On to `COc1ccccc1OCCNc1cc(N2CCOCC2)ccc1[N+](=O)[O-]`, for which the max response, negative = inhibition is 26.2%.
The same measure, in the same setting: the same measure for `COc1cc(-c2nnn(CC(=O)NCc3ccccc3)n2)cc(OC)c1OC`: 25.6%.
With `COc1ccccc1-c1cc(C(F)(F)F)nc(S(=O)(=O)CCCC(=O)Nc2cc(C)ccc2O)n1`, the max response, negative = inhibition is -0.825%.
Turning to `O=c1nc2s/c(=C\c3ccco3)c(=O)n2nc1Cc1ccccc1`, the Potency is 25.1 µM (active).
For the compound `Cc1ccccc1NC(=O)Cn1c(=O)n(Cc2ccco2)c(=O)c2ccc(C(=O)NC3CCCC3)cc21`, the max response, negative = inhibition is 4.88%.
On the same count and under the same terms, the figure for `Cc1ccc(NC(=O)CN2C(=O)C(c3ccc(F)cc3)=NC23CCCCCC3)c(C)c1` is 4.08%.
As for `CCOc1cccc(C(=O)Nc2cccnc2)c1`, the max response, negative = inhibition was 1.56%.
`CN(C)CCNC(=O)/C(=C/c1cccc([N+](=O)[O-])c1)NC(=O)c1ccccc1`: the max response, negative = inhibition is -6.18%.
Same read-out and setting: the same measure for `O=C(Nc1cccc([N+](=O)[O-])c1)c1ccc2c(c1)OCO2`: 4.82%; for `CCn1c(=O)cc(OCC(=O)Nc2cc(Cl)c(OC)cc2OC)c2ccccc21`: 0.57%.
In the case of `Cc1cc(C)cc(NC(=O)Cn2c(=O)c3ccccc3n3nncc23)c1`, the max response, negative = inhibition was 4.51%.
The same measure, in the same setting: the figure for `O=C(COc1ccc(Cl)cc1)Nc1ccccc1OCc1cc(=O)n2ccccc2n1` is -0.406%; for `COc1cccc(NC(=O)CSc2cc(=O)n(C)c3ccc(Cl)cc23)c1` it is -14.5%; for `COc1ccccc1-c1cc(C(=O)N2CCCCC2)no1` it is -9.93%.
The same measure, in the same setting: the same measure for `Cc1ccc(Cn2cc(CCC(=O)NCc3ccc(OC(C)C)cc3)c3ccccc32)cc1`: 6.72%.
The same measure, in the same setting: the same measure for `CCOc1cccc2sc(N3CCN(C(=O)C4CC4)CC3)nc12`: 4.68%; for `CC(=O)Nc1c(C)nn(-c2ccccc2)c1N1CCC(C(=O)Nc2cc(Cl)ccc2C)CC1`: -5.38%.
For the compound `CCOC(=O)C1=C(C)Nc2sc(C(=O)c3ccc(Br)cc3)c(N)c2C1c1ccc(C(=O)OC)cc1` (configuration not stated), the Potency is 10 µM (active).
With `COc1ccccc1-c1nc(C(F)(F)F)c(OC)o1`, the max response, negative = inhibition is -2.62%.
On the same count and under the same terms, the same measure for `CCC(CC)c1nn2cc(-c3ccccc3)nc2s1`: -2.39%.
Take `Cc1ccc(NS(=O)(=O)c2ccc3c(c2)CC(=O)N3)cc1Cl`: the Potency was 15.8 µM (active).
As for `NS(=O)(=O)c1ccc(CCNC(=O)CCCCCn2c(=O)[nH]c3ccccc3c2=O)cc1`, the max response, negative = inhibition was -15.6%.
On the same count and under the same terms, the same measure for `CCOC(=O)Cn1c(N)c(C(=O)OC)sc1=S`: -4.92%; for `O=S(=O)(NCC(c1ccccc1)N1CCc2ccccc21)c1ccccc1` (configuration not stated): 4.54%.
On the same count and under the same terms, the figure for `COc1ccc(C(=O)Nc2ccc(-n3nncc3-c3ccccc3)cc2)cc1OC` is 25.3%; for `COc1ccc(-n2nc(C(=O)NCCc3ccc(Cl)cc3)c3c4ccccc4n(C)c3c2=O)cc1Cl` it is -5.4%.
For `Cc1ccc(C2=N/C(=C\c3ccc(OS(=O)(=O)c4ccc(C)cc4)cc3)C(=O)O2)cc1`, the Potency is 20 µM (active).
As for `CC(Oc1ccc(-c2ccccc2)c(F)c1)c1ccn(S(=O)(=O)c2cccc3ccccc23)n1` (configuration not stated), the Potency was 12.6 µM (active).
With `CCOCCn1ccc2c(OCC(=O)NCc3ccc(C)cc3)cccc2c1=O`, the max response, negative = inhibition is 4.16%.
Same read-out and setting: the same measure for `CCCCNC(=S)N/N=C1\CCCCc2ccccc21`: -19.4%.
On the same count and under the same terms, the figure for `O=C(NCc1ccccn1)c1cc(-c2ccccc2Cl)on1` is -2.8%.
With `Cc1cc(C(=O)OCC(=O)Nc2nnc(C(C)C)s2)c2ccccc2n1`, the max response, negative = inhibition was -3.17%.
Same read-out and setting: the same measure for `CCCSc1ncc(Cl)c(C(=O)Nc2c(C(=O)Nc3ccccc3)oc3ccccc23)n1`: -6.15%.
On the same count and under the same terms, the same measure for `COc1ccc(C2CC(c3cccs3)=Nc3ccccc3S2)cc1OC` (configuration not stated): 13.4%; for `COc1ccc(OC)c(-c2csc(-c3c(N)c(C(=O)c4ccccc4)n4ccccc34)n2)c1`: -9.44%.
On the same count and under the same terms, the figure for `O=S(=O)(NCC(c1ccco1)N1CCOCC1)c1cc(F)ccc1F` (configuration not stated) is -1.04%.
On to `Clc1cccc(N=C2NN=C(c3ccc4c(c3)OCCO4)CS2)c1`, for which the Potency is 10 µM (active).
`O=C(Nc1ccc2c(c1)CCC2)c1cccc(S(=O)(=O)N2CCN(c3ccc(F)cc3)CC2)c1`: the Potency is 20 µM (active).
With `O=C(CC(c1cccs1)N1Cc2ccccc2C1=O)Nc1ccc(F)cc1F` (configuration not stated), the max response, negative = inhibition is -15.6%.
The same measure, in the same setting: the figure for `Clc1ccc(-c2nnc(SCc3nc4ccccc4s3)o2)cc1` is -6.5%.
